In the supplement of paper PMC8183993:
Values joined by “and” are separate entries in the source; they are usually repeats but may differ in a detail not shown here. Identical values can stand only once. Counter-ions that a name gives are not always drawn. ± gives the standard deviation of the averaged measurements. Over roughly 3,200 compounds, “nuclei count (viability) relative to DMSO” has its median near 99; the lowest 2% begin near 16. The full list was thinned out, with the lowest values kept by preference.

Tested on: U2OS
Assay: nuclei count (viability) relative to DMSO (% of DMSO); higher = more viable cells
Conditions: 10 µM; 24 h
Protocol: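 Primary image-based screen in U2OS cells: compounds at 10 uM for 24 h, then a 1 h o-propargyl-puromycin (OPP) pulse, click labelling, and high-throughput microscopy. Mean cytoplasmic OPP intensity and nuclei count were normalised to DMSO wells within each plate (DMSO = 100) and averaged over triplicate plates.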

Row | SMILES | nuclei count
1 | COc1ccc(Br)cc1S(=O)(=O)NC(=O)/C=C/c1ccccc1Cc1ccc2ccccc2c1 | 104
2 | O=C1c2ccccc2-c2nc3nonc3nc21 | 44
3 | CCCCCCCc1ccc(CCc2cccc(O)c2C(=O)O)cc1 | 7.35
4 | CCCCCCCCc1ccc(CCC(N)(CO)CO)cc1 [Fingolimod (FTY720)] | 18.9 ± 0.71
5 | CCCCCCCCc1ccc(-c2ccc(C(=O)O)cc2)cc1 | 108
6 | CC(C)=CCC/C(C)=C/CC/C(C)=C/CSCC(=O)O [Farnesylthioacetic acid] | 97.9
7 | C1COC(NC(C2CC2)C2CC2)=N1 [Rilmenidine] | 93.6
8 | C1COC(NC(C2CC2)C2CC2)=N1 [Rilmenidine hemifumarate] | 103
9 | CC(C)(C)c1ccc(S(=O)(=O)/C=C/C#N)cc1 | 43.7
10 | COc1cc([C@@H]2c3cc4c(cc3[C@@H](O[C@@H]3O[C@@H]5CO[C@@H](C)O[C@H]5[C@H](O)[C@H]3O)[C@H]3COC(=O)[C@H]23)OCO4)cc(OC)c1O [Etoposide (VP-16)] | 50.9
11 | COc1cc([C@@H]2c3cc4c(cc3[C@@H](O[C@@H]3O[C@@H]5CO[C@@H](c6cccs6)O[C@H]5[C@H](O)[C@H]3O)[C@H]3COC(=O)[C@H]23)OCO4)cc(OC)c1O [Teniposide (Vumon)] | 15.5
12 | COc1cc([C@@H]2c3cc4c(cc3[C@@H](O[C@@H]3O[C@@H]5CO[C@@H](C)O[C@H]5[C@H](O)[C@H]3O)[C@H]3COC(=O)[C@H]23)OCO4)cc(OC)c1O [Etoposide] | 44.3 ± 2
13 | CC[C@H](CO)Nc1nc(Nc2cccc(-c3ccccn3)c2)c2ncn(C(C)C)c2n1 [(R)-DRF053 dihydrochloride] | 76.2
14 | CC(Oc1ccc(O)cc1)(P(=O)(O)O)P(=O)(O)O | 105 ± 0.12
15 | CO[C@@H]1[C@H](O)[C@@H](CO)O[C@H]1n1cnc2c(NC3CCCCC3)ncnc21 | 102
16 | COCC[n+]1c2c(n(Cc3cnccn3)c1C)C(=O)c1ccccc1C2=O | 14.1
17 | CC(=O)NNC(=O)N1Cc2ccccc2Oc2ccc(Cl)cc21 | 94.3
18 | OCc1ccc(O[C@@H]2O[C@H](CO)[C@@H](O)[C@H](O)[C@H]2O)cc1 [Gastrodin (Gastrodine)] | 94.5
19 | CSc1cccc(Nc2ncc3cc(-c4c(Cl)cccc4Cl)c(=O)n(C)c3n2)c1 | 72.2
20 | CCN(CC)CCOc1ccc(Cc2ccccc2)cc1 [DPPE fumarate] | 101
21 | CCN(CC)CCOc1ccc(Nc2ncc3cc(-c4c(Cl)cccc4Cl)c(=O)n(C)c3n2)cc1 | 7.54
22 | Cc1ccc(CC2(O)CCN(CCOc3ccc(O)cc3)CC2)cc1 | 87.3
23 | COc1ccc(CCC(=O)c2c(O)cc(O[C@@H]3O[C@H](CO)[C@@H](O)[C@H](O)[C@H]3O[C@@H]3O[C@@H](C)[C@H](O)[C@@H](O)[C@H]3O)cc2O)cc1O [Neohesperidin dihydrochalcone (Nhdc)] | 98.7
24 | COC(=O)[C@]12CCC(C)(C)C[C@H]1[C@H]1C(=O)C=C3[C@@]4(C)C=C(C#N)C(=O)C(C)(C)[C@@H]4CC[C@@]3(C)[C@]1(C)CC2 [Bardoxolone Methyl] | 4.35
25 | C[C@]12CC[C@@H](O)C[C@@H]1CC[C@@H]1[C@@H]2CC[C@]2(C)C=CC[C@@H]12 [3a, 5a-Androstenol] | 90.5
26 | Cc1ccc(NC(=O)c2ccc(CN3CCN(C)CC3)cc2)cc1Nc1nccc(-c2cccnc2)n1 [Imatinib] | 101
27 | Cc1ccc(C(=O)Nc2ccc(CN3CCN(C)CC3)c(C(F)(F)F)c2)cc1C#Cc1cnc2[nH]ncc2c1 [GZD824 Dimesylate] | 14.1

Row | SMILES | nuclei count
28 | Cc1ccc(NC(=O)c2ccc(CN3CCN(C)CC3)cc2)cc1Nc1nc(-c2cccnc2)cs1 [Masitinib (AB1010)] | 90.7
29 | Cc1ccc(NC(=O)c2ccc(CN3CCN(C)CC3)cc2)cc1Nc1nccc(-c2cccnc2)n1 [Imatinib (STI571)] | 99.1
30 | Cc1ccc(NC(=O)c2ccc(CN3CCN(C)CC3)cc2)cc1Nc1nccc(-c2cccnc2)n1 [Imatinib mesylate] | 93.1 ± 2.5
31 | Cc1ccc(NC(=O)c2ccc(CN3CCN(C)CC3)cc2)cc1Nc1nccc(-c2cccnc2)n1 [Imatinib Mesylate] | 96.8
32 | Cc1ccc(NC(=O)c2ccc(CN3CC[C@H](N(C)C)C3)c(C(F)(F)F)c2)cc1Nc1nccc(-c2cncnc2)n1 [Bafetinib (INNO-406)] | 77.9
33 | Cc1ccc(C(=O)Nc2ccc(CN3CCN(C)CC3)c(C(F)(F)F)c2)cc1C#Cc1cnc2cccnn12 | 16.3
34 | CCNC(=O)Nc1ccc(-c2nc3c(c(N4CCOC[C@@H]4C)n2)CCN(C2COC2)C3)cc1 | 75.4 ± 5.5
35 | O=C(O)[C@]1(Cc2cccc(Nc3nccs3)n2)CC[C@@H](Oc2cccc(Cl)c2F)CC1 | 77.7 ± 2.7
36 | CC(C1=C(CCN(C)C)Cc2ccccc21)c1ccccn1 (stereo in doubt) [(S)-(+)-Dimethindene maleate] | 101
37 | CCNC(=O)c1cc2c(-c3cc(OCCN4CCCC4)c(Cl)cc3Cl)nc(N)nc2s1 | 67
38 | NC(=O)N1c2ccccc2CC(O)c2ccccc21 (centres undefined) [Licarbazepine] | 104
39 | CCNc1nc(Nc2cc(F)c(C(=O)N3CCOCC3)cc2OC)ncc1C(F)(F)F | 96.2
40 | COc1ccc(-n2[nH]c3c4c(ncc3c2=O)CCCCC4)cc1 | 99.9
41 | O=C(O)c1cc(O)ccc1O [Gentisic acid] | 103
42 | COc1ccc2[nH]c(-c3ccccc3)c(CCNC(C)=O)c2c1 [2-Phenylmelatonin] | 84.5
43 | N[C@@H](CSC(c1ccccc1)(c1ccccc1)c1ccccc1)C(=O)O [S-Trityl-L-cysteine] | 95
44 | CNC(=O)c1nn(C)c2c1C(C)(C)Cc1cnc(Nc3ccc(N4CCN(C)CC4)cc3)nc1-2 | 54.8 and 36.4
45 | Cc1cnc(Nc2ccc(N3CCN(C)CC3)cc2)nc1Nc1cccc(S(=O)(=O)NC(C)(C)C)c1 | 5.44
46 | C=CCn1c(=O)c2cnc(Nc3ccc(N4CCN(C)CC4)cc3)nc2n1-c1cccc(C(C)(C)O)n1 | 25.1
47 | Cc1cnc(Nc2ccc(OCCN3CCCC3)cc2)nc1Nc1cccc(S(=O)(=O)NC(C)(C)C)c1 | 7.48 and 5.57
48 | C=CC(=O)Nc1cccc(Nc2nc(Nc3ccc(OCCOC)cc3)ncc2F)c1 | 34.7
49 | CS(=O)(=O)c1cccc(CNc2nc(Nc3ccc4c(c3)CCC(=O)N4)ncc2C(F)(F)F)c1 | 45.9 ± 3.2
50 | Oc1cc2c(cc1O)[C@@H]1c3ccc(O)c(O)c3OC[C@]1(O)C2 [Hematoxylin (Hydroxybrazilin)] | 86
51 | Cc1nn(C)c2nc(NNC(=O)Nc3cc(Cl)nc(Cl)c3)cc(C(C)C)c12 | 106
52 | COC(=O)C1=C(C)NC(C)=C([N+](=O)[O-])[C@H]1c1ccccc1C(F)(F)F | 99.5
53 | O=C(c1ccc(Cl)cc1Cl)n1nnc2ccccc21 | 83.2
54 | COc1cc(OC)c(/C=C/S(=O)(=O)Cc2ccc(OC)c(NCC(=O)O)c2)c(OC)c1 | 16.3 ± 1.4
